Screens deposited in PubChem BioAssay by The Scripps Research Institute Molecular Screening Center.
DAX1 inh-1: DAX1 (NR0B1) inhibitors on StAR promoter, primary screen, cell-based, luminescence, SF-1 (NR5A1), full-length DAX-1; HEK293T StAR-luciferase reporter, SF-1/DAX-1 repression relief; inhibition, % at 6.8 µM; 370,000 compounds, 1.1% hits;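 active = inhibition above the mean over all tested compounds plus 3 SD, cut at about 3.6% in these data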;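 note: higher inhibition means more luminescence from relief of DAX-1 repression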
DAX1 inh-2: DAX1 (NR0B1) inhibitors, primary screen, cell-based, HEK293, Gal4-DAX1, luciferase luminescence. Nuclear receptor subfamily 0 group B member 1 (Homo sapiens), P51843. HEK293 Gal4-DAX1 luciferase reporter. inhibition, % at 6.75 µM. 340,000 compounds, 0.99% hits;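 active = inhibition above the mean over all tested compounds plus 3 SD, cut at about 4.2% in these data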;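 note: inhibition shows as a rise in luminescence from relieved DAX1 repression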
AHR activator: AHR activators, primary screen, cell-based, luminescence, luciferase reporter, human; Aryl hydrocarbon receptor (Homo sapiens), P35869; AHR-responsive luciferase reporter cells; activation, % at 5 µM; 320,000 compounds, 2.5% hits; AID 2796, 2010; in the data active = activation above about 47%
Target sequence (P35869 whole entry, looked up): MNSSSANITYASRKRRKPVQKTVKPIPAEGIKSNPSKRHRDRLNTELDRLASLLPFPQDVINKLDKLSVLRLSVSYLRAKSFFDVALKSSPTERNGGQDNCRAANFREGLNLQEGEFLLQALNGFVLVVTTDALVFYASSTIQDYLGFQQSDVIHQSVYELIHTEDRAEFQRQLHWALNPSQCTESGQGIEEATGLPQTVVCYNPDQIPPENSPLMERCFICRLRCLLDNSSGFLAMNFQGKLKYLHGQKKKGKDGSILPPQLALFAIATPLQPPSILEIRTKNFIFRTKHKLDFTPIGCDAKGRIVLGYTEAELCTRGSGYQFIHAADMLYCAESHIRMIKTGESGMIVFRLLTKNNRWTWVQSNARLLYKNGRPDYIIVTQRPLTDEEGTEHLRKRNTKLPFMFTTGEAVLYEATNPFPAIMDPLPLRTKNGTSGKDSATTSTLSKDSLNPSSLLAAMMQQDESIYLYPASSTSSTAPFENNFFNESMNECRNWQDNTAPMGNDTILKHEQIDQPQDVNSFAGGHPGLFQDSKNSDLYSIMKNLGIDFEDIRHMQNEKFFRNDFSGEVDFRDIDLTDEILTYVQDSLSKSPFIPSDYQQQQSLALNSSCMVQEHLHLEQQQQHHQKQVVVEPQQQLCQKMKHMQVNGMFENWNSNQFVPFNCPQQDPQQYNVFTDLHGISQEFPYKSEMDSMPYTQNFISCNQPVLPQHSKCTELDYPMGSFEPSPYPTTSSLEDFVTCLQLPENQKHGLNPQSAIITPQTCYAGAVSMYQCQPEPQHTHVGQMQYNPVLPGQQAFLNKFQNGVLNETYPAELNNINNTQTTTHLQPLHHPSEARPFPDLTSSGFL
ssDAF-12 act: S. stercoralis DAF-12 nuclear receptor activators, primary screen, cell-based, luminescence, HEK293, GRIP1 co-expression, lit1-tk-luc. Nuclear hormone receptor DAF-12 (Strongyloides stercoralis). HEK293 ssDAF-12/GRIP1 lit1-tk-luc reporter; % of 3 µM dafachronic acid response. activation, % at 6.8 µM. 370,000 compounds, 1% hits;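 active = activation above the mean over all tested compounds plus 3 SD, cut at about 0.9% in these data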
hcDAF-12 act: H. contortus DAF-12 nuclear receptor activators, primary screen, cell-based, luminescence, HEK293, lit1-tk-luc reporter; HEK293 hcDAF-12 lit1-tk-luc reporter; 0% DMSO, 100% Δ7-dafachronic acid; activation, % at 6.8 µM; 370,000 compounds, 1.4% hits;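 active = activation above the mean of all tested compounds plus 3 SD, cut at about 5.5% in these data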
hgDAF-12 ag: H. glycines DAF-12 receptor agonists, primary screen, cell-based, luminescence, HEK293, GAL4 fusion, UAS-luciferase; activation, % at 6.8 µM; HEK293 GAL4-hgDAF12 UAS-luciferase reporter, agonist luminescence; normalized to butyrate control; 370,000 compounds, 1.8% hits;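 active = activation above a cutoff set at the mean of all screened compounds plus 3 SD, cut at about 10% in these data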
Of the large screens only hits and unclear results are named; the others gave an inactive call. Compounds with a hit are over-represented: about 5.7% of the library has one in this group of screens.

CCCOc1ccc(C(=O)CCNc2cccc(Cl)c2)cc1	ssDAF-12 act 1.4
COc1cccc(N2CC(O)=C(c3nc4ccccc4s3)C2=N)c1	AHR activator 57
CC(=O)c1cccc(-c2csc(N3CCC(C(N)=O)CC3)n2)c1	none
O=C1N/C(=N/N=C/c2ccco2)SC1Cc1ccccc1 (stereo not drawn)	DAX1 inh-2 5.9
C[C@]12c3[nH]c4cc(-c5ccco5)ccc4c3CCN1C(=O)[C@@H](CC(=O)NCc1ccco1)C[C@@H]2C(=O)N1CCOCC1	none (no result: AHR activator)
CCCOC(=O)C1=C(C)NC2=C(C(=O)CCC2)C1c1cccs1 (stereo not drawn)	ssDAF-12 act 2.1
Cc1cc(C(=O)COC(=O)c2ccc(Cl)c(S(N)(=O)=O)c2)c(C)n1CC1CCCO1 (stereo not drawn)	DAX1 inh-2 4.6
O=C(c1ccc(Cl)cc1)c1oc2ccccc2c1CS(=O)c1ccc(Cl)cc1 (stereo not drawn)	none
O=C(Nc1ccccc1Br)c1cc(=O)c2ccccc2o1	hgDAF-12 ag 10.9
CC(=O)Nc1cccc(Oc2cnc3ccccc3n2)c1	DAX1 inh-2 4.6
CC(=O)Nc1cc(-c2ccccc2CN(C)C)cn2c(-c3ccc(F)c(Cl)c3)cnc12	none (no result: DAX1 inh-2, AHR activator)
COc1ccc(-c2nc3c4ccccc4[nH]c(=O)n3n2)cc1	AHR activator 111.7
CCC(C)(C)C1CCc2c(sc(NC(=O)c3ccoc3C)c2C(N)=O)C1 (stereo not drawn)	none
Cc1ccc(C)c(OCc2ccc(C(=O)Nc3ccc([N+](=O)[O-])cn3)o2)c1	none
Cc1c(N2C(=O)/C(=C3/C(=O)N(C)c4ccccc43)SC2=S)c(=O)n(-c2ccccc2)n1C	none
Cc1c(C(=O)O)cnc2cc(-c3ccc(Cl)cc3)nn12	ssDAF-12 act 1.1
Cc1ccc(-c2cc(-c3ccccc3)nc(Cl)n2)cc1	hcDAF-12 act 6.0
Cc1cc2ccccc2n2c(SCC(=O)NCC3CCCO3)nnc12 (stereo not drawn)	none (no result: DAX1 inh-2)
CCCc1nc2c3ccccc3ccn2c1CC1CCCCC1	hcDAF-12 act 6.2 (no result: DAX1 inh-2, AHR activator)
CCCCn1c(N)c(N(CCC(C)C)C(=O)COC(=O)Cc2ccc(Cl)cc2)c(=O)[nH]c1=O	none (no result: AHR activator)
CCCOc1nc(C)cc(COC)c1C(N)=O	none
Cc1cccn2c(=O)c3cc(C(=O)N4CCCC(C)C4)sc3nc12 (stereo not drawn)	ssDAF-12 act 1.2
COc1ccc(/C=C2\CCCC3C2=NN(C(=O)c2ccco2)C3c2ccc(OC)c(OC)c2)cc1OC (stereo not drawn)	none
Cc1ccc(NC(=O)CSc2nnc(-c3ccncc3)o2)cc1	none
N#Cc1nc(Cc2ccccc2)oc1N1CCCC1	DAX1 inh-2 6.2
O=C(CCn1cccc1)N1CCc2ccccc21	none
Cc1cc([N+](=O)[O-])cnc1Sc1nccn1C	none
Cc1cnc(C(=O)NCCc2ccc(Cl)cc2)cn1	DAX1 inh-1 4.0 (no result: AHR activator)
Brc1ccc(-c2noc(CCc3ccccc3)n2)o1	hcDAF-12 act 6.1
CC(/C=N/NC(=O)c1cccs1)=C\c1ccco1	hgDAF-12 ag 12
COc1ccc(NC(=O)CN(C)C(=O)c2c(-c3c(F)cccc3Cl)noc2C)cc1	none
Cn1c(/N=C/c2cc(Cl)ccc2O)nc2ccccc21	ssDAF-12 act 1.6, hcDAF-12 act 6.5 (no result: DAX1 inh-2)
N#CC(C(=S)Nc1ccccc1)c1nc2ccccc2[nH]1 (stereo not drawn)	AHR activator 73
O=[N+]([O-])c1ccc(-c2nc3ccc([N+](=O)[O-])cc3[nH]2)cc1	none
Cc1ccc(C(=O)/C=C/Nc2ccc([N+](=O)[O-])cc2Br)cc1	none
O=C(Nc1ccc(N2CCOCC2)cc1)c1ccncc1	none
C/C(=N/OC(=O)c1ccc(C(F)(F)F)cc1)c1oc(C)nc1C	none
Cn1cc(C(=O)N/N=C/c2ccc([N+](=O)[O-])cc2)c2ccccc21	none (no result: DAX1 inh-2)
Cc1cc(NC(=O)COc2ccccc2C(N)=O)no1	DAX1 inh-2 4.8
COc1cc(S(=O)(=O)n2cnc(C)c2)ccc1Cl	none
CN1CCCN(C(=O)c2c(F)cccc2Cl)CC1	none
COc1ccc(CC(=O)Nc2cc(C)ccn2)cc1	none
Cc1ccc2nc(C3CCCCC3)c(Cc3cccc(Cl)c3)n2c1	none (no result: DAX1 inh-2, AHR activator)
COc1ccc(NC(=O)COc2ccc(C(=O)OCC(=O)N(C(C)C)C(C)C)cc2OC)cc1	none
O=C1CN(C(=O)CNCc2ccccc2)c2ccccc2N1	none
COc1ccc(C)cc1NC(=O)NC(C)c1ccc2c(c1)OCO2 (stereo not drawn)	none
COc1ccc(C(=O)NC(=S)NCc2cccnc2)cc1Br	AHR activator 51
COc1ccc(-c2sc3ccc(OC)cc3c2C#Cc2cncn2C)cc1	AHR activator 75.5
COC(=O)c1ccccc1NC(=O)C12CCC(C)(C(=O)O1)C2(C)C (stereo not drawn)	ssDAF-12 act 1.9
Cn1c(=Nc2ccccc2)sc2ccccc21	none
O=C(COC(=O)c1ccc2ccccc2c1O)NCc1ccccc1	none
O=c1c(-c2cccs2)nc2ccccc2n1C(c1ccccn1)c1nc2ccccc2[nH]1 (stereo not drawn)	hgDAF-12 ag 12 (no result: DAX1 inh-2, AHR activator)
CCOC(=O)c1ccccc1NC(=O)Cn1c(=O)n(Cc2ccccc2)c(=O)c2c(C)c(C)sc21	none
CCN(CC)c1ccc(/C=N/NS(=O)(=O)c2ccc(CNC(C)=O)cc2)cc1	none
Cc1cc(C(=O)Nc2ccc(Cl)cc2)c2ccccc2n1	AHR activator 66
O=[N+]([O-])c1ccccc1N=Nc1c(O)[nH]c2ccc(F)cc12	none (no result: AHR activator)
Cc1cc(-n2c(C)cc(C(=O)CN3C(=O)NC4(CCCC4)C3=O)c2C)no1	DAX1 inh-2 5.9
O=C(NCCc1ccc(Cl)cc1)c1ccc2c(c1)OCCO2	hgDAF-12 ag 11.1
CCC(CC)CN1CCC(CN2C(=S)NC[C@@H]2CC(C)C)CC1	DAX1 inh-1 3.7 (no result: AHR activator)
COCCNCC(=O)Nc1ccc(OC(F)(F)F)cc1	none
CC(=O)Cn1nnc(-c2ccc(C(F)(F)F)cc2)n1	none
CCOC(=O)c1sc(NC(=O)c2ccc(S(=O)(=O)N(C)C)cc2)cc1C	none
CCCc1cc(=O)oc2c3c(cc(OCC(=O)N4CCC[C@H]4C(=O)O)c12)OC(C)(C)CC3	DAX1 inh-2 4.5
